# PubChem BioAssay (NCATS)
# “And” between values parts separate entries of the source, which are not always exact repeats. Identical values can stand only once. Results filed as inconclusive are left out. Unmarked numbers belong to inactive results. The source made the active and inactive calls. The call rests on the fitted dose curve; in most records, active means well fitted activation curve with a large enough effect; inconclusive means small, poorly fitted or top-dose-only effect; inactive means no such curve, though single readings can be large or run the other way.
# Biological target: Cellular tumor antigen p53 (Homo sapiens) (UniProt P04637)
# Assay: Primary qHTS for small molecule compounds that upregulate eGFP-tagged delta133p53alpha (in N-terminal) cells. (AID 2060322); further: nearly all actives have a fitted effect of over 75% in size;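 on activation: series mostly up to about 56 µM; 0% = DMSO vehicle and 100% = reference activator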
# Settings: NCI-H358 eGFP-delta133p53alpha fluorescence, 24 h; activation: stronger effect = higher value
# Procedure, shortened: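 NCI-H358 cells pre-induced 24 h with 10 ng/ml doxycycline to express N-terminal eGFP-delta133p53alpha, then dosed 24 h at 37C without doxycycline; fixed, Hoechst-stained, GFP intensity by laser scanning cytometry, normalized to DMSO (0%) and 57.5 uM 5-azacytidine (100%).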
# Potency means the concentration at half of the fitted maximal effect.
# Chain of Cellular tumor antigen p53 (Homo sapiens) (P04637 whole entry, looked up): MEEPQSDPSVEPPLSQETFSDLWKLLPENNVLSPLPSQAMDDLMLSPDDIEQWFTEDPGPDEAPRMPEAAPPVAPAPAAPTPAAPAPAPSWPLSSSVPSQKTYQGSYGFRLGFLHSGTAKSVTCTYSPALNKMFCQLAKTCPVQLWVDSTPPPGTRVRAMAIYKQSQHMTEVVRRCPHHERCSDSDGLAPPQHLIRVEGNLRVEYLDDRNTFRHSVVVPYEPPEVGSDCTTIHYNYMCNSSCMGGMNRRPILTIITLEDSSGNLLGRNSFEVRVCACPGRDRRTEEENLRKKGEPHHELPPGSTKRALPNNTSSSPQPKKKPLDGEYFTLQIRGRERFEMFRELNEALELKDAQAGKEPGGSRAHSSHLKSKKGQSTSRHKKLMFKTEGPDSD
SMILES,activation,Potency
O=C(C=Cc1ccc(O)cc1)c1ccc(O)cc1O,-12.8%,
CCOC(=O)/C=C(C)/C=C/C=C(C)/C=C/c1c(C)cc(OC)c(C)c1C,9.6%,
OC[C@@H](O)[C@@H](O[C@@H]1O[C@H](CO)[C@H](O)[C@H](O)[C@H]1O)[C@H](O)[C@@H](O)CO,-8.37%,
CC(CC(C#N)(c1ccccc1)C(C)C)N(C)C (stereo not given),-0.837%,
CC(C)C(=O)Nc1cccc(C(F)(F)F)c1,-15.3%,
CC=CCC(C)C(O)C1C(=O)NC(CC)C(=O)N(C)CC(=O)N(C)C(CC(C)C)C(=O)NC(C(C)C)C(=O)N(C)C(CC(C)C)C(=O)NC(C)C(=O)NC(C)C(=O)N(C)C(CC(C)C)C(=O)N(C)C(CC(C)C)C(=O)N(C)C(C(C)C)C(=O)N1C (stereo not given),-6.27%,
Nc1ncnc2nc[nH]c12,18.4%,
CCOC(=O)C(=O)CCCCCCl,-5.02%,
Nc1ccc(S(=O)(=O)Nc2ccccn2)cc1,-36.8% and 13.3%,
CCCCCCCCCCCCCCC[C@H](O)[C@@H](N)CO,18.4%,
C[C@@H]1C[C@H]2[C@@H]3C[C@H](F)C4=CC(=O)C(Cl)=C[C@]4(C)[C@@]3(F)[C@@H](O)C[C@]2(C)[C@@]1(O)C(=O)CO,-14.1%,
Cc1cn([C@H]2C[C@H](F)[C@@H](CO)O2)c(=O)[nH]c1=O,0.837%,
CCC(=O)O[C@]1(C(=O)COC)[C@@H](C)C[C@H]2[C@@H]3CCC4=CC(=O)C=C[C@]4(C)C3(F)[C@@H](O)C[C@@]21C (stereo not given in full),-4.18%,
COc1cc(C(=O)NC2CCCNC2)cc(OC)c1OC (stereo not given),-3.95%,
O=C(O)c1cn(C2CC2)c2cc(Cl)c(F)cc2c1=O,11.9%,
COc1cc(S(N)(=O)=O)cc(C(=O)O)c1OC,-2.82%,
CC=CC1=C(C(=O)O)N2C(=O)[C@H](NC(=O)[C@H](N)c3ccc(O)cc3)[C@@H]2SC1,11.1%,
CCC(CC)(CC(=O)Nc1cccc(/C=C/c2nc(C3CCC3)cs2)c1)C(=O)O,24.3%,
CC1=C(C/C=C(\C)CCC[C@H](C)CCC[C@H](C)CCCC(C)C)C(=O)c2ccccc2C1=O,18.6%,
O=C1c2ccccc2S(=O)(=O)N1CCCCN1CCN(c2ncccn2)CC1,13.4%,

SMILES,activation,Potency
O=C(CCc1ccc(O)cc1)c1c(O)cc(O)cc1O[C@@H]1O[C@H](CO)[C@H](O)[C@H](O)[C@H]1O,1.26%,
c1ccc2sc(SN3CCOCC3)nc2c1,8.37%,
CCc1c(C(=O)Nc2cc(S(=O)(=O)N(CC)CC)ccc2O)[nH]c(C)c1C(C)=O,-38%,
O=S(=O)(O)c1ccc2nc(-c3ccccc3)[nH]c2c1,23.2%,
O=C(NC1CCN(CCc2c[nH]c3ccccc23)CC1)c1ccccc1,2.51%,
CCOC(=O)N1CCN([N+]([O-])=NOc2ccc([N+](=O)[O-])cc2C#N)CC1,12.2%,
O=C(CS(=O)Cc1ccco1)NC/C=C\COc1cc(CN2CCCCC2)ccn1 (stereo not given),-5.08%,
C[C@H]1O[C@@H](n2cc(F)c(=O)[nH]c2=O)[C@H](O)[C@H]1O,0.294%,
COC1=C2C[C@@H](C)C[C@H](OC)[C@@H](O)[C@@H](C)C=C(C)[C@H](OC(N)=O)[C@@H](OC)C=CC=C(C)C(=O)NC(=CC1=O)C2=O,-17.1%,
CCCCCCCCCCCCCCCCN,-20.1%,
FC(F)(F)C(Cl)Br (stereo not given),8.37%,
NC(=O)NNc1ccccc1,0.565%,
CC1(C)S[C@@H]2[C@H](NC(=O)[C@H](N)c3ccccc3)C(=O)N2[C@H]1C(=O)O,-15.3%,
CN(C)CCc1c[nH]c2ccc(Cn3cncn3)cc12,,21.7 µM (active)
NS(=O)(=O)c1cc2c(cc1Cl)CN(C1CCCCC1)C2=O,20.9%,
FC1(F)C(F)(F)C(F)(F)C2(F)C(F)(F)C(F)(F)C(F)(F)C(F)(F)C2(F)C1(F)F (stereo not given),-7.34%,
CCOc1cc(OCC)c(C(=O)CCC(=O)O)cc1OCC,-15.3%,
COc1ccc(-c2coc3cc(O)ccc3c2=O)cc1,-10.4%,
O=C(O)CC(O)C(=O)O (stereo not given),-26.6%,
c1ccc2c(CC3=NCCN3)cccc2c1,-10%,
